Data as given in ChEMBL document CHEMBL3988442, “University of Dundee, Small-Polar-MMV Screening Library” (2021).
Out of some 69,000 compounds screened, about 420 (0.61%) showed an effect of 50% or more. Many of the other results were omitted from the sample, so strong results are more common in it than they were.

What follows are compounds tested against T1, Histidine--tRNA ligase (Leishmania infantum) (UniProt A4I591) (assay: Leishmania infantum Histidine tRNA synthetase (LdHisRS)). Details: 30 µM.
T1 sequence (whole entry): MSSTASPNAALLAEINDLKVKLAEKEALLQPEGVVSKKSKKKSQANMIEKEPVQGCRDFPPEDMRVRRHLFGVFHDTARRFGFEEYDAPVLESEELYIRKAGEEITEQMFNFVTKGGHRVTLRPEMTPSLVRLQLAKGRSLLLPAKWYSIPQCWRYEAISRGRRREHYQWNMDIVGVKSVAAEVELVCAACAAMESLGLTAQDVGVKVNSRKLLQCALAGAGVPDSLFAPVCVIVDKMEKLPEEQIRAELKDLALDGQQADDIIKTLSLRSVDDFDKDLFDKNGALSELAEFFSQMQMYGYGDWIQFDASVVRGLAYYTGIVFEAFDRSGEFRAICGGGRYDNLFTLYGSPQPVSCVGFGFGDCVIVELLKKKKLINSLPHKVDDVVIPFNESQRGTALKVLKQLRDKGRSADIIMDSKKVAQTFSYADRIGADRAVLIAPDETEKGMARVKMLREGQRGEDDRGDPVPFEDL
Format: functional
Design: scale not given: in the data most compounds retested in dose-response had high values

SMILES	Percent Effect
Cc1noc([C@H]2COC[C@H]3CN(C(=O)Cc4ccc(F)cc4)C[C@H]32)n1	9.62%
CC(=O)N1CC[C@H]2OCC[C@@]2(C(=O)NCc2ccco2)C1	13.2%
Cc1ncsc1CNc1cccc(OCCN2CCCC2)c1	25.2%
Cc1ncc(CN2Cc3ccccc3O[C@]3(CC[C@H](CO)CC3)C2)cn1	11.1%
Cn1ncc(-c2cc(-c3cccc(O)c3)nc(N)c2C#N)c1C1CC1	64.6%
CC1=C(C#N)C(=O)NC(=O)/C1=C\c1c(C)nn(-c2ccc(Cl)cc2)c1O	51.5%
O=C(c1cscn1)N1CCO[C@H]2[C@@H](Oc3ccccn3)CC[C@@H]21	7%
Cc1nc(-c2ccc(CC(=O)N3CCNC(=O)C3)cc2)cs1	-9.09%
Cc1ccccc1CN1C[C@@H]2COC[C@]2(CNC(=O)C2CCC2)C1	13.9%
O=C1NCC(C(=O)NCc2ccccc2CN2CCOCC2)N1 (stereo unspecified)	7.25%
CCCn1nc2c(cc1=O)CN(CCCS(N)(=O)=O)CC2	61.9%
COc1cc(N2CC[C@@H]3O[C@@H](c4ccncn4)C[C@H]3C2)ncn1	14.5%
O=C(c1ccccc1)N1CC[C@H]2C[C@@H](c3nnc(C4CC4)o3)O[C@@H]2C1	13.6%
CN1CCN(Cc2nc3c(s2)CCCC3)[C@H]2CS(=O)(=O)C[C@H]21	18.3%
O=C(C1CCCC1)N1C[C@@H]2CCN(c3cccnc3)C[C@@H]2C1	14.7%
CC(C)n1ncc2c1NC(=O)CC2c1ccccc1Cl (stereo unspecified)	22.5%
Cc1ccc2[nH]c(CO[C@H]3CN(c4ccc(C#N)cn4)C[C@H]3F)nc2c1	69.4%
CS(=O)(=O)N1C[C@@H]2COC[C@@H](CC(=O)N3CCCO3)[C@@H]2C1	7.89%
CN1CC[C@@H]2[C@@H](CO[C@H]2CNC(=O)c2nccn2C)C1	16%
O=S(=O)(C1CC1)N1CCO[C@H]2[C@H](OCC3CC3)CC[C@@H]21	5.56%
Cn1nc2c(cc1=O)CN(CCN1CCCC1=O)CC2	4.39%

SMILES	Percent Effect
Cc1ccc(C(=O)N2[C@@H]3CC[C@H]2CN(C)C(=O)C3)c(=O)[nH]1	15.9%
Cc1ccc(-n2nc(C)c3c2NC(=O)CC3c2cnc(N)s2)cc1 (stereo unspecified)	17.3%
CN(C)[C@H]1COC[C@@H]2CN(Cc3ccc4c(c3)OCO4)C[C@@H]21	16.2%
Cc1nn(CCC#N)c(C)c1[C@@H]1C=C[C@@H](NCc2cccc(Cl)c2)C1	50%
COc1cc(-n2cc(CCO)cn2)ccc1NC(C)=O	31.6%
OC1CCN(Cc2c(-c3ccco3)[nH]c3ncccc23)CC1	30.4%
Cc1ccncc1NC(=O)C1CSc2ncc(C)c(=O)n2C1 (stereo unspecified)	15.4%
Cc1ccnc(N2C[C@@H]3CC[C@H](C2)N(CC2CCC2)C3=O)n1	34.4%
CCCN(C(=O)c1ccccn1)c1nc2c(s1)CCc1c-2cnn1C	106%
O=S(=O)(CCCn1cncn1)Cc1ccccc1Cl	19.7%
COc1ccc(CN2C[C@@H]3OCCN(CCN(C)C)[C@@H]3C2)cc1	15.6%
NCc1ccnc(Oc2ccc(F)cc2)c1	30.1%
CS(=O)(=O)CC(=O)N1C[C@@H]2COC[C@]2(c2nnc(C3CC3)o2)C1	15.1%
Cc1nnc(NCC(c2ccco2)N2CCCC2)c(C#N)c1C (stereo unspecified)	60.3%
COCCN1CCC(C)(c2cc(O)[nH]n2)CC1	50%
Cn1cc(NC(=O)N2CCCC2c2cccnc2)ccc1=O (stereo unspecified)	100%
O=C(O)c1ccccc1C1CCN(C2CCN(c3ccccc3)CC2)C1 (stereo unspecified)	22.7%
CN(C)C(=O)[C@H]1C[C@@H]2CCN(C3CCOCC3)C[C@@H]2O1	11.1%
Cc1cc(=O)n(CC(=O)Nc2ccc(Cl)cc2)nc1C	7.2%
O=C(c1ncccn1)N1C[C@@H]2COC[C@]2(COc2cccnc2)C1	17.3%
Cc1cc(C)n(CC(=O)N2C[C@@H]3CC[C@H](C2)N(CC2CCC2)C3)c(=O)n1	57.1%

SMILES	Percent Effect
CCOc1cccc(C(=O)N2C[C@H]3CC[C@@H]2CN(C(=O)C2CCC2)C3)c1	4%
O=C(c1ccncc1)N1CC[C@@H]2[C@@H](CC1)OCCN2c1cccnc1	17.5%
O=C1N(c2cccc(F)c2)Cc2nc(=O)n(Cc3ccccc3Cl)n21	12%
NC(=O)CS(=O)(=O)Cc1csc(-c2ccccc2)n1	53%
Cn1cccc(NC(=O)N2CCC(CSc3ccccc3)C2)c1=O (stereo unspecified)	78.1%
COCCNC(=O)Cn1c(-c2ccco2)cc2cccnc21	14.8%
O=C1[C@H]2CN(CC3CC3)C[C@H]2CN1Cc1cccc(F)c1	-1.5%
Cn1cc(NC(=O)N2CCC(OCc3ccccc3)CC2)ccc1=O	103%
COc1cccc(CN2CC3(CCNCC3)CCC2=O)c1OC	8.57%
COCCOc1ncccc1NCc1nc2ccccc2n1C	15.7%
O=C(NC[C@H]1CCCC[C@H]1O)c1cccc2[nH]c(-c3ccco3)nc12	29.7%
COc1ccc(CC(=O)N2CC[C@@H]3[C@H](CC2)N(C)CCS3(=O)=O)cc1	17.1%
COCCOc1ccccc1C(=O)N1CCCCC1c1nccs1 (stereo unspecified)	50%
CN(C)C(=O)N1C[C@@H]2CC[C@H](C1)N(S(=O)(=O)c1cccnc1)C2	12.1%
CN(C)C(=O)N1C[C@@H]2CC[C@H](C1)N(Cc1nnc(-c3ccco3)o1)C2	-9.89%
CNC[C@H]1CC[C@H](c2cc(CN(C)S(=O)(=O)N(C)C)n(C)n2)CC1	-50%
NC(=O)CN(Cc1ccc(Br)cc1)C(=O)c1ccccn1	7.29%
CNc1nc2c(s1)C(c1ccc(F)cc1Cl)CC(=O)N2 (stereo unspecified)	7.5%
O=c1[nH]nc(-c2cccs2)c2sc(N3CCOCC3)nc12	11.9%
